Experimental findings from ChEMBL document CHEMBL3988442, “University of Dundee, Small-Polar-MMV Screening Library” (2021) are described below.

In the assay the target is AMP-activated protein kinase, AMPK (Homo sapiens) (UniProt P54646+O43741+P54619+Q9UGJ0+Q9Y478+Q13131+Q9UGI9). The experiment in a line: AMP-dependent Kinase enzyme assay. An in vitro enzyme assay that detects ADP turnover that is directly proportional to AMPK activity. This uses naive AMPK that is activated during the assay with MK-8722. In kind it is functional. Also noted: scale not given: direction of the effect not stated beside the values. Conditions: 30 µM.
With `CC(C)NC(=O)CN(C)C(=O)c1csc(Cc2ccccc2F)n1`, the Percent Effect turned out to be 5.04%. As to `Cc1nonc1CN1CC[C@@](O)(C2CCOCC2)[C@H](C)C1`, the Percent Effect was -6.73%.

For the compound `COC(=O)c1cccc(C(=O)N(CCC#N)CC(C)(C)C)c1`, the Percent Effect is 2.62%. As for `O=C(Cc1c(F)cccc1Cl)NC1CCCCNC1=O` (stereo unspecified), the Percent Effect worked out at 7.73%. In the case of `Cc1cc(=O)n2nc(Oc3cccc(I)c3)sc2n1`, the Percent Effect was -1.18%.

On to `CCCOc1cc(CNC(=O)Nc2cccc(C(C)=O)c2)ccn1`, for which the Percent Effect was -3.21%. With `Clc1cc(NCc2ccncc2)nc2[nH]ccc12`, the Percent Effect was -59.2%. With `Cc1cc(C(=O)N2CCNC(=O)CC2)c(C)n1CC(F)(F)F`, the Percent Effect is -2.89%.

Take `Cc1ccc(C(=O)NCCC2CCN(C)CC2)cc1N(C)S(C)(=O)=O`: the Percent Effect is -4.15%. The same measure for `CN(Cc1nc(C(C)(C)C)no1)C1CCS(=O)(=O)C1` (stereo unspecified): 2.12%; for `Cc1cc(C)n2c(CNCc3ccc(OC(F)F)cc3)cnc2n1`: -12.4%; for `Cc1sc2ccccc2c1S(=O)(=O)NCCNC(=O)C(C)C`: -0.0872%. Consider `CCC(=O)Nc1cccc(OCC(=O)N2C[C@H]3CC[C@H]2C3)c1`, for which the Percent Effect was -10.8%.

With `Cc1cc(C)n(C2CCN(C(=O)c3cn4ccsc4n3)C2)n1` (stereo unspecified), the Percent Effect is -11.9%. The same measure for `CSc1ncccc1C(=O)Nc1ccc(Cn2ccccc2=O)cc1`: -11.3%.

For `COc1cc(Br)c(S(=O)(=O)NC(=O)C(C)OC)cc1OC` (stereo unspecified), the Percent Effect was -6.43%. The same measure for `CCc1nnc(CS(=O)(=O)c2ccc(C)cc2)n1C`: 6.29%; for `Cn1cc(CN2CCCC(O)C2)c(-c2ccccc2F)n1` (stereo unspecified): 5.23%. On to `COCCNS(=O)(=O)c1c(C)sc2ccccc12`, for which the Percent Effect was -3.2%. The same measure for `CCCc1cc(C(=O)NC(COC)c2ccnn2C)no1` (stereo unspecified): -16.8%; for `Cc1nnc(C(C)N2CCN(Cc3noc(C(C)(C)C)n3)CC2)o1` (stereo unspecified): -8.02%.
